Experiments:
Test in all cases: DAPPL (digital affinity profiling via proximity ligation, sequencing); 10 mM Tris-HCl pH 7.5, 50 mM NaCl, 1 mM DTT, 4% glycerol, room temperature, 30 min; GST-TFs on glutathione beads, 16-mer random dsDNA library, 0.1% formaldehyde crosslink after washing; high values mean tight binding
[1] = target: T1, FLI1 (Homo sapiens, UniProt Q01543 1-452); conditions: protein: recombinant; tags: N-terminal GST; dsDNA, one strand shown
T1 sequence: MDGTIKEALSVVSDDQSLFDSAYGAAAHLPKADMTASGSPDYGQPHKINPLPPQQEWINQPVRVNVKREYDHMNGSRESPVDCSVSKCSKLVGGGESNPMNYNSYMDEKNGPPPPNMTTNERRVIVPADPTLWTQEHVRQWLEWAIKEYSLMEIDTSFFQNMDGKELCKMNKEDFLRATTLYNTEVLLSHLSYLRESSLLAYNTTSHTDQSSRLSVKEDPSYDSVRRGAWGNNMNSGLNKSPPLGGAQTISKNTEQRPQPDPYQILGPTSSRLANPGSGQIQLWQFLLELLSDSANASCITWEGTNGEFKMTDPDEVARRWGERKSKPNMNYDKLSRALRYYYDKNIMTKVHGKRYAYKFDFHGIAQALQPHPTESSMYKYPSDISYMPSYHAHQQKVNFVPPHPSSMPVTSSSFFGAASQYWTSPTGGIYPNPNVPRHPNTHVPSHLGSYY
How it was run: (§1)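 Each value of binding signal is a hexamer's read frequency for a factor divided by the same hexamer's frequency in the tag-only sample. Barcoded, bead-captured GST fusions of human transcription factors made in yeast were pooled with that sample and incubated with 200 nmole of a random double-stranded 16-mer DNA library in Tris/NaCl/DTT/glycerol buffer at room temperature for 30 min. Washing, 0.1% formaldehyde crosslinking, proximity ligation, PCR and Illumina NextSeq500 sequencing followed.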

[2] = target: T2, ELK1 (Homo sapiens, UniProt P19419 1-428); conditions: protein: recombinant; tags: N-terminal GST; dsDNA, one strand shown
T2 sequence: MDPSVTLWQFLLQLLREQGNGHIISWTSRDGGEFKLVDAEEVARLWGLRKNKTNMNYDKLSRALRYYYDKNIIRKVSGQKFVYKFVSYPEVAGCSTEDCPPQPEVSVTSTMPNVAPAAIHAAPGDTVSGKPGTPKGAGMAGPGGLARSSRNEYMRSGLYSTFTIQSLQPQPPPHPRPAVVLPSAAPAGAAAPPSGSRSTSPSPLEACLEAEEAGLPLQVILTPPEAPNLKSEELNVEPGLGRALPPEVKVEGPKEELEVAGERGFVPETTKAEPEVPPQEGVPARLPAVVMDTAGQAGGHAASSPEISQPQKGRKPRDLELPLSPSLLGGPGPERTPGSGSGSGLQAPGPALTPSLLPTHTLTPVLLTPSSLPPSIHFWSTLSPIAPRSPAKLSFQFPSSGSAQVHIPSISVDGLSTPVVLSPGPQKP
How it was run: as §1

[3] = target: T3, GABPA (Homo sapiens, UniProt Q06546 1-454); conditions: protein: recombinant; tags: N-terminal GST; dsDNA, one strand shown
T3 sequence: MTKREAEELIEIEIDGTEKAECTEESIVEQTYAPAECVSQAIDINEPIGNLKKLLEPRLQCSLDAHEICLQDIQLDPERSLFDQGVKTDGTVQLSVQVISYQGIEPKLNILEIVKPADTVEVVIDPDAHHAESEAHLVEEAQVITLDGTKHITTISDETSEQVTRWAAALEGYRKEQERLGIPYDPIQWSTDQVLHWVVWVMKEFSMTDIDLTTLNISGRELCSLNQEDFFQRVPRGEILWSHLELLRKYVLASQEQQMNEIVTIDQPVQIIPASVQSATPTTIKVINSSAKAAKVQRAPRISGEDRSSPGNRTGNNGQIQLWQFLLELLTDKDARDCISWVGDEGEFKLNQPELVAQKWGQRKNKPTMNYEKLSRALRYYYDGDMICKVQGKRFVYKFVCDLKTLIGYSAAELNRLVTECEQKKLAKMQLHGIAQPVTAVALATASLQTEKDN
How it was run: as §1

[4] = target: T4, ERG (Homo sapiens, UniProt P11308 1-479); conditions: protein: recombinant; tags: N-terminal GST; dsDNA, one strand shown
T4 sequence: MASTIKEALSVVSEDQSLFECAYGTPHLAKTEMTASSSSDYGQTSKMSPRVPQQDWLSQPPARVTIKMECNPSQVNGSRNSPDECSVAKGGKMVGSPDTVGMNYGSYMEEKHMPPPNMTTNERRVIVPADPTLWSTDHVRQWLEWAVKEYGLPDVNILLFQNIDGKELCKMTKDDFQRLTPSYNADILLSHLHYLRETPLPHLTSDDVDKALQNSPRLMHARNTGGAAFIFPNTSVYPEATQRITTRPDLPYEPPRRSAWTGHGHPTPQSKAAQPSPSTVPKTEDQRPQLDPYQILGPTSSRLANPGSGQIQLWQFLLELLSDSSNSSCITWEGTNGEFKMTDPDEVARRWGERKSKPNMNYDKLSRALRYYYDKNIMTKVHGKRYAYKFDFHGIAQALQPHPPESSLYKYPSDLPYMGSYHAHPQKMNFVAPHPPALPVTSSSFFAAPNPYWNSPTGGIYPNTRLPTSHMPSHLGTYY
How it was run: as §1

[5] = target: ELF1 (Homo sapiens, UniProt P32519 1-619); conditions: protein: recombinant; tags: N-terminal GST; dsDNA, one strand shown
How it was run: as §1

[6] = target: T5, EHF (Homo sapiens, UniProt Q9NZC4 1-300); conditions: protein: recombinant; tags: N-terminal GST; dsDNA, one strand shown
T5 sequence: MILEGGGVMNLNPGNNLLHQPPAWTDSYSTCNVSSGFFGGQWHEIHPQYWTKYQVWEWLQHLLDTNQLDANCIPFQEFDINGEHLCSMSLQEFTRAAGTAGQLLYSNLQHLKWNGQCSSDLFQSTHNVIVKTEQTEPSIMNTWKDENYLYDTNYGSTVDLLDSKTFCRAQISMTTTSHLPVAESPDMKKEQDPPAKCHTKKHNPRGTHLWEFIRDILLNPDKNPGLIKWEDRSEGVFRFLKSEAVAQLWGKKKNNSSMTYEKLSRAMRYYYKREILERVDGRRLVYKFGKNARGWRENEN
How it was run: as §1

[7] = target: SPI1 (Homo sapiens, UniProt P17947 1-270); conditions: protein: recombinant; tags: N-terminal GST; dsDNA, one strand shown
How it was run: as §1

[8] = target: SPIB (Homo sapiens, UniProt Q01892 1-262); conditions: protein: recombinant; tags: N-terminal GST; dsDNA, one strand shown
How it was run: as §1

[9] = target: T6, ELK3 (Homo sapiens, UniProt P41970 1-407); conditions: protein: recombinant; tags: N-terminal GST; dsDNA, one strand shown
T6 sequence: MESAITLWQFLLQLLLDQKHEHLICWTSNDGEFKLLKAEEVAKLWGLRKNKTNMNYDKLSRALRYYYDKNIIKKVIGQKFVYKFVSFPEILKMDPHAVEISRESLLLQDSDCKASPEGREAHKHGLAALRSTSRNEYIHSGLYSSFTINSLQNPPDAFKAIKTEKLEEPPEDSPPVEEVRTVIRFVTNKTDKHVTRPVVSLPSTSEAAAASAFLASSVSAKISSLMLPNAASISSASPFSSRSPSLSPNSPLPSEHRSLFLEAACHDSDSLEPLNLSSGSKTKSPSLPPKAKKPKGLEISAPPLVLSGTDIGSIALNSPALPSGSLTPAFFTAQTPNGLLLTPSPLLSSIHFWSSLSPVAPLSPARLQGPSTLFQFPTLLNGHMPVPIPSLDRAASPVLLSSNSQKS
How it was run: as §1

[10] = target: T7, FEV (Homo sapiens, UniProt Q99581 1-238); conditions: protein: recombinant; tags: N-terminal GST; dsDNA, one strand shown
T7 sequence: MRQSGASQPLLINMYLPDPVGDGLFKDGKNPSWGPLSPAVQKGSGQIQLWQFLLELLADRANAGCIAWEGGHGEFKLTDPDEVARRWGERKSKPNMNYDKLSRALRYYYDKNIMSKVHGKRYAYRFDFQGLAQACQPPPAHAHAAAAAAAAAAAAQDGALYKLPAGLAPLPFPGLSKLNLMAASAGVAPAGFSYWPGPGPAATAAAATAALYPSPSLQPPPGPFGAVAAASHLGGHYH
How it was run: as §1

[11] = target: ETV5 (Homo sapiens, UniProt P41161 1-510); conditions: protein: recombinant; tags: N-terminal GST; dsDNA, one strand shown
How it was run: as §1

[12] = target: HSF1 (Homo sapiens, UniProt Q00613 1-529); conditions: protein: recombinant; tags: N-terminal GST; chain copies: 3; dsDNA, one strand shown
How it was run: as §1

[13] = target: T8, SPIC (Homo sapiens, UniProt Q8N5J4 1-248); conditions: protein: recombinant; tags: N-terminal GST; dsDNA, one strand shown
T8 sequence: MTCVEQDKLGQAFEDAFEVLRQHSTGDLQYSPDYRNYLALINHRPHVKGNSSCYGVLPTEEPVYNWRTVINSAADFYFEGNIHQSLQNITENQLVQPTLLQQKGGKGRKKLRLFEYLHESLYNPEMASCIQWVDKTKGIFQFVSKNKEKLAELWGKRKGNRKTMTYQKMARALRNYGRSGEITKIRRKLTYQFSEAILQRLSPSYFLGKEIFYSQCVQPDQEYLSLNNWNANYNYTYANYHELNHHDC
How it was run: as §1

[14] = target: ELF4 (Homo sapiens, UniProt Q99607 1-663); conditions: protein: recombinant; tags: N-terminal GST; dsDNA, one strand shown
How it was run: as §1

[15] = target: T9, ELK4 (Homo sapiens, UniProt P28324-2 1-405); conditions: protein: recombinant; tags: N-terminal GST; dsDNA, one strand shown
T9 sequence: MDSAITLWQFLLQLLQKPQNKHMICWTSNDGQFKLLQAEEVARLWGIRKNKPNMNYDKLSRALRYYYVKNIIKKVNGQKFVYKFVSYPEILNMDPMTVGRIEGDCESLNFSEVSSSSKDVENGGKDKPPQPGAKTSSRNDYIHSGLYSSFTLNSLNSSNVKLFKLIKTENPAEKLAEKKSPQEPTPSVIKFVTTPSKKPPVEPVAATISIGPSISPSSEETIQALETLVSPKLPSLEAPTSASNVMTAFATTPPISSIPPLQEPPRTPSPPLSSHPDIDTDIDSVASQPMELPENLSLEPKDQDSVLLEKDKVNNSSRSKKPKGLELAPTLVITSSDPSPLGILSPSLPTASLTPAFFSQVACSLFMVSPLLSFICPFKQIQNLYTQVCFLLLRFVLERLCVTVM
How it was run: as §1

[16] = target: T10, ETV2 (Homo sapiens, UniProt O00321 1-342); conditions: protein: recombinant; tags: N-terminal GST; dsDNA, one strand shown
T10 sequence: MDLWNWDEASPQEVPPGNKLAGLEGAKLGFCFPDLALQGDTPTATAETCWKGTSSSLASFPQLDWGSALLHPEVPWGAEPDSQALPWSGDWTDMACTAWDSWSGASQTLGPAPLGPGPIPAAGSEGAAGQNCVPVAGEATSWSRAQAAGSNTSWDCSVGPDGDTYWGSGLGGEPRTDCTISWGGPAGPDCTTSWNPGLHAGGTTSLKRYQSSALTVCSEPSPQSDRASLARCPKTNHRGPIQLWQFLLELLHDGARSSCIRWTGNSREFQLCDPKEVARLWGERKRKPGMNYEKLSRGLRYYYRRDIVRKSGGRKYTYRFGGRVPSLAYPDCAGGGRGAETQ
How it was run: as §1

[17] = target: T11, ELF3 (Homo sapiens, UniProt P78545 1-371); conditions: protein: recombinant; tags: N-terminal GST; dsDNA, one strand shown
T11 sequence: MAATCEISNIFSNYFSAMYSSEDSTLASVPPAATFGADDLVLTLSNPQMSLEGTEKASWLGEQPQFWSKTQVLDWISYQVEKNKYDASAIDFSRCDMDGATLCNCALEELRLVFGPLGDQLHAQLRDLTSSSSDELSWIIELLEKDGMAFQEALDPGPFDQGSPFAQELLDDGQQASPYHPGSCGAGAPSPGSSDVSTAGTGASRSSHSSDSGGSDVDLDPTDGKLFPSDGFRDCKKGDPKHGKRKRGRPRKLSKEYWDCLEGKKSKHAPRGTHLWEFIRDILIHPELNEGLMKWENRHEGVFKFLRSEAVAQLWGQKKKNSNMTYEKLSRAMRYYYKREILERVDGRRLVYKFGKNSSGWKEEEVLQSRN
How it was run: as §1

[18] = target: CRX (Homo sapiens, UniProt O43186 1-299); conditions: protein: recombinant; tags: N-terminal GST; dsDNA, one strand shown
How it was run: as §1

[19] = target: ETV1 (Homo sapiens, UniProt P50549 1-477); conditions: protein: recombinant; tags: N-terminal GST; dsDNA, one strand shown
How it was run: as §1

ETV5, sequence (P41161 whole entry): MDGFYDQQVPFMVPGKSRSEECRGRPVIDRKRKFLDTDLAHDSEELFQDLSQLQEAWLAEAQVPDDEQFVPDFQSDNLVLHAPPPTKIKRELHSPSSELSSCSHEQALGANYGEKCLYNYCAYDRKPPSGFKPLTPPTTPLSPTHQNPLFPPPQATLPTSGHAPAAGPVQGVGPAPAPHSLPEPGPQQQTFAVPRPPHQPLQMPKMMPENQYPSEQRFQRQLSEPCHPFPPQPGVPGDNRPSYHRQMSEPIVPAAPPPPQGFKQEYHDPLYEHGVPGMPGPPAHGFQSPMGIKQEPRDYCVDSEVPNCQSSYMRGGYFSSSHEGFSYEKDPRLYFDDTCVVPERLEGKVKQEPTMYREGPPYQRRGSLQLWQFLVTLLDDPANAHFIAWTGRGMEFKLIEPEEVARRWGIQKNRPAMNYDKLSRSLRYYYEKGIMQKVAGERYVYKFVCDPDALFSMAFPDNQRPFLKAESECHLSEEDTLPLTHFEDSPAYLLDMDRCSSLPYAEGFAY
ETV1, sequence (P50549 whole entry): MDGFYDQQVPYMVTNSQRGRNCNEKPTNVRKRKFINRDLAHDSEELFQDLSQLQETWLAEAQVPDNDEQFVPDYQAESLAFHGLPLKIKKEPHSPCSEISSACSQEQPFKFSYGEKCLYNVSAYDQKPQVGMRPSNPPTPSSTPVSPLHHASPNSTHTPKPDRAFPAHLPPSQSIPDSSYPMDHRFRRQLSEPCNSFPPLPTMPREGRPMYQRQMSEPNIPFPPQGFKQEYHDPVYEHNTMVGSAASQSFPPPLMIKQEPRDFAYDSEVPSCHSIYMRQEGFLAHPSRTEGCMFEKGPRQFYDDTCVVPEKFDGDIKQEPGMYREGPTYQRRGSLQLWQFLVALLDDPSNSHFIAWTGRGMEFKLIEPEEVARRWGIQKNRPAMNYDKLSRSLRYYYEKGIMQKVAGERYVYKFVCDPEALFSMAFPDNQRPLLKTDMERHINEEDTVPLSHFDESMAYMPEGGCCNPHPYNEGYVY
HSF1, sequence (Q00613 whole entry): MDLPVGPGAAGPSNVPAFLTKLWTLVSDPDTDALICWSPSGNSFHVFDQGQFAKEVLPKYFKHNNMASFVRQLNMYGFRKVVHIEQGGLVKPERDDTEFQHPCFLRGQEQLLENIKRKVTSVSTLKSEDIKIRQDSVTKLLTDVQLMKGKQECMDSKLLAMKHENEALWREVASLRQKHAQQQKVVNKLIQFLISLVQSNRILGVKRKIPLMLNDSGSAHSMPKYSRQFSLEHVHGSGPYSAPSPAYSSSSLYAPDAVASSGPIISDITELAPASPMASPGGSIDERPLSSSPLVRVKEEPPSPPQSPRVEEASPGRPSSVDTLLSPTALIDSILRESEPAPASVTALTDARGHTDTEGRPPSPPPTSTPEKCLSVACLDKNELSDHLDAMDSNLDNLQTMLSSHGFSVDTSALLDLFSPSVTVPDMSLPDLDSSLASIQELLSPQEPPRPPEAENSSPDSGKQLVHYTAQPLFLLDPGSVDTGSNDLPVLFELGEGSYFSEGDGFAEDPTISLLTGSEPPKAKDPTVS
ELF1, sequence (P32519 whole entry): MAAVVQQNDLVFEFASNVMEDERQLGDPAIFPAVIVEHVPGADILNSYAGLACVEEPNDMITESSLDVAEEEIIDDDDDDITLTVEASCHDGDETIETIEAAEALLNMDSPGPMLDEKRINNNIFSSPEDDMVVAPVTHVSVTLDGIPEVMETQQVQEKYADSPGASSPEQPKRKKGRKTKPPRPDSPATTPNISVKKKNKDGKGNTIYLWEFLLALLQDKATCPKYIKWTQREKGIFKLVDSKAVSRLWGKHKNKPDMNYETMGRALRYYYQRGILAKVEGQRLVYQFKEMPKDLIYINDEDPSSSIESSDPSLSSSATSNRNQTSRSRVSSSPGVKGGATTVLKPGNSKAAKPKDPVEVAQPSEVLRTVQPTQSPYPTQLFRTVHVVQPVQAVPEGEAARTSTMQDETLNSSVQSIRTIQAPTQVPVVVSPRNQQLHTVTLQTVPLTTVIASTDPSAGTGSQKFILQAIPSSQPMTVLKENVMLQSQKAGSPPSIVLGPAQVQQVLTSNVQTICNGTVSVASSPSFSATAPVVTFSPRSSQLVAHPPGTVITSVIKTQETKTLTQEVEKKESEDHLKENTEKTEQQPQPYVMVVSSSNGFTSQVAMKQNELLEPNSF
ELF4, sequence (Q99607 whole entry): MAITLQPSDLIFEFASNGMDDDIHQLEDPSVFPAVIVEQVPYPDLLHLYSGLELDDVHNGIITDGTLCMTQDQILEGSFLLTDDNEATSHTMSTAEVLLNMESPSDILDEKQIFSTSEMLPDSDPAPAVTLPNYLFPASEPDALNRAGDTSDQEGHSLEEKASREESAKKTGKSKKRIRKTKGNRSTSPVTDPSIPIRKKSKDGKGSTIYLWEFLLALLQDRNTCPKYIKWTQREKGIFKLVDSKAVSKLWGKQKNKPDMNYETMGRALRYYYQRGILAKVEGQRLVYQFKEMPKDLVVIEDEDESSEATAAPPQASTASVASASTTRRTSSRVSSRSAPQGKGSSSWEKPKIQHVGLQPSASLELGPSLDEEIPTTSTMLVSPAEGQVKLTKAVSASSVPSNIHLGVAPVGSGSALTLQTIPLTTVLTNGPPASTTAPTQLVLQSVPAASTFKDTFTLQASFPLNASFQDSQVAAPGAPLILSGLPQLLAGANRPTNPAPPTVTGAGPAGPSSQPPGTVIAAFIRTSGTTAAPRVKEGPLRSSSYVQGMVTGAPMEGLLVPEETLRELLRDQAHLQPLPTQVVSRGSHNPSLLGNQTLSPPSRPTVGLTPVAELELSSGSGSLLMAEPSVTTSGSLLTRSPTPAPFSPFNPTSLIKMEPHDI
CRX, sequence (O43186 whole entry): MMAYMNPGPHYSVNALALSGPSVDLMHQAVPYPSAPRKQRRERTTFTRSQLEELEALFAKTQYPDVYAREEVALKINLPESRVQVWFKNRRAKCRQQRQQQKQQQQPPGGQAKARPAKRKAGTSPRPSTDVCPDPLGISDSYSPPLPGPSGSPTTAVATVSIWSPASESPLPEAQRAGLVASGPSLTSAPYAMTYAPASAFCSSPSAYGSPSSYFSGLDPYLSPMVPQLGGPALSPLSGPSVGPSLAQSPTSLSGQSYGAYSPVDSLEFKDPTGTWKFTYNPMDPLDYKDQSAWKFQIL
SPIB, sequence (Q01892 whole entry): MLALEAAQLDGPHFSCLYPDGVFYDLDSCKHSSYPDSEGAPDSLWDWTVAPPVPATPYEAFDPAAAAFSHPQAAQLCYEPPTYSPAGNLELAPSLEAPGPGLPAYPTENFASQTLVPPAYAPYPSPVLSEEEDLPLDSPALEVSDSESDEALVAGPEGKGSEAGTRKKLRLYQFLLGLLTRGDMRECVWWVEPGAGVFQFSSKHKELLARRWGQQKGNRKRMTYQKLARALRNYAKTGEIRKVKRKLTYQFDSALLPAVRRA

## ATTATG
[1]
  binding signal: 1.3 fold enrichment (6-mer frequency, TF over GST control)
[2]
  binding signal: 1.18 fold enrichment (6-mer frequency, TF over GST control)
[3]
  binding signal: 1.16 fold enrichment (6-mer frequency, TF over GST control)
[4]
  binding signal: 1.2 fold enrichment (6-mer frequency, TF over GST control)
[5]
  binding signal: 1.2 fold enrichment (6-mer frequency, TF over GST control)
[6]
  binding signal: 1.25 fold enrichment (6-mer frequency, TF over GST control)
[7]
  binding signal: 1.25 fold enrichment (6-mer frequency, TF over GST control)
[8]
  binding signal: 1.25 fold enrichment (6-mer frequency, TF over GST control)
[9]
  binding signal: 1.17 fold enrichment (6-mer frequency, TF over GST control)
[10]
  binding signal: 1.13 fold enrichment (6-mer frequency, TF over GST control)
[11]
  binding signal: 1.26 fold enrichment (6-mer frequency, TF over GST control)
[12]
  binding signal: 1.68 fold enrichment (6-mer frequency, TF over GST control)
[13]
  binding signal: 1.42 fold enrichment (6-mer frequency, TF over GST control)
[14]
  binding signal: 1.22 fold enrichment (6-mer frequency, TF over GST control)
[15]
  binding signal: 1.11 fold enrichment (6-mer frequency, TF over GST control)
[16]
  binding signal: 1.03 fold enrichment (6-mer frequency, TF over GST control)
[17]
  binding signal: 1.48 fold enrichment (6-mer frequency, TF over GST control)
[18]
  binding signal: 2.58 fold enrichment (6-mer frequency, TF over GST control)
[19]
  binding signal: 1.21 fold enrichment (6-mer frequency, TF over GST control)

Reference: article PMC7862700, “An all-to-all approach to the identification of sequence-specific readers for epigenetic DNA modifications on cytosine”
